KB-3-1 tox = kills parental KB-3-1 adenocarcinoma cells; KB-3-1 viability, CellTiter-Glo ATP luminescence, 72 h; Potency, µM (top dose mostly 46.1 µM), most hits filed as cytotoxic; actives 1.4% (n = 400,000); AID 1347075; further: nearly all actives have a fitted effect of over 60% in size
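Here the drug-naive KB-3-1 line serves as comparator for MDR sub-line selectivity; cells received compound titrations, 72 h at 37 °C, then CellTiter-Glo readout.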
SW480 rereplic = DNA re-replication induction in SW480 cells; Potency, µM (titrated, usually from 46.1 µM), actives largely listed as activators; SW480 DNA re-replication, Hoechst DNA content imaging, 48 h; actives 1.8% (n = 340,000); AID 624297; further: nearly all actives have a fitted effect of over 55% in size
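SW480 cells exposed to compounds for 48 hr at 37 C, 5% CO2, then Hoechst-stained 40 min. Nuclear DNA content imaged by fluorescence scanning (405 nm excitation, 500-530 nm emission); re-replication scored as increased high-intensity nuclei.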
HT1080 IDH1KD tx = toxicity to HT-1080 IDH1 knockdown cells (counter line); actives 2% (n = 360,000); HT-1080 IDH1 knockdown viability, ATP luminescence, 48 h; Potency, µM (titrated, usually from 46.1 µM), most hits filed as cytotoxic
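After a 2 h attachment period, IDH1KD HT-1080 cells took pin-transferred compound for 48 h at 37 °C; ATP-based luminescence after 10 min room-temperature reagent incubation reported viability.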
HT1080-NT tox = kills 2HG-producing HT-1080-NT fibrosarcoma cells | HT-1080-NT fibrosarcoma viability, CellTiter-Glo ATP luminescence, 48 h | Potency, µM (titrated, usually from 46.1 µM), most hits filed as cytotoxic | actives 1.6% (n = 360,000) | AID 686970;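 further: NT is the 2HG producing partner of a matched IDH1 knockdown line; nearly all actives have a fitted effect of over 55% in size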
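Toxicity toward the 2HG-producing NT line was scored as %Activity, normalised to DMSO and no-cell wells, from CellTiter-Glo luminescence after 48 hours' treatment.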
MCF10A rerep = induces DNA re-replication in MCF 10a normal breast cells; actives 2.9% (n = 350,000); MCF 10A DNA re-replication, Hoechst nuclear intensity, 48 h; AID 624296; Potency, µM (titrated, usually from 46.1 µM), usual class: activators; further: nearly all actives have a fitted effect of over 50% in size
KB-V1 MDR tox = kills drug-selected multidrug resistant KB-V1 cells. KB-V1 MDR cells viability, CellTiter-Glo, 72 h. Potency, µM (highest dose often 46.1 µM), usual class: cytotoxic. actives 3.4% (n = 400,000). AID 1347076; further: nearly all actives have a fitted effect of over 60% in size
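qHTS viability screen in drug-selected KB-V1 MDR cells: 72 h compound treatment at 37 degrees C, ATP luminescence end point.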
Hits are given with their value; . = inactive; ? = inconclusive; / = not tested or not shown; [ ] = another dose, or the depositor's remark. Shown are actives, neighbours in structure and some others; about 7.9% of the full set was active somewhere. The call rests on the fitted dose curve; in most records, active means well fitted curve in the direction sought with a large enough effect; inconclusive means small, poorly fitted or top-dose-only effect, or another doubt; inactive means no such curve, though single readings can be large; an effect the other way counts as inactive or inconclusive.

SMILES	KB-3-1 tox	SW480 rereplic	HT1080 IDH1KD tx	HT1080-NT tox	MCF10A rerep	KB-V1 MDR tox
O=C(NCCc1ccccc1)c1cc([N+](=O)[O-])ccc1N1CCOCC1	.	.	.	.	.	.
O=C1CSC(=Nc2ccccc2Cl)N1	.	.	.	.	.	.
COc1cccc(NC(=O)CN(C)C(=O)CCc2nc3sc4c(c3c(=O)[nH]2)CCCC4)c1	.	?	.	.	.	.
COc1ccc(-c2c(-c3ccc(OC)nc3)c3ccccc3n2C)cc1	.	?	.	.	5.17µM	.
CCOc1ccc(N2CC(C(=O)Nc3cc(S(=O)(=O)N4CCCCC4)ccc3C)CC2=O)cc1 (configuration not stated)	.	.	.	.	.	18µM
O=C1CCn2nc(-c3ccc(Cl)cc3)cc2N1	1.84µM	.	.	.	.	?
COc1cccc(C(=O)Nc2nc3ccccc3[nH]2)c1	?	.[9.22 µM]	?	.	.	?
CC(=O)/C(=N\Nc1ccccc1Cl)Sc1cccc2cccnc12	.	?	?	21µM	?	?
COc1ccc(S[C@@H](CCN2CC[C@H](C)CCC2=O)c2ccccc2)cc1	.	.	.	.	18.4µM	?
Cc1cc2nc(/C=C/c3cccnc3)[nH]c2cc1C	1.2µM	?	0.58µM	0.52µM	?	0.26µM
CCCCNC(=O)Cn1cnc2c(cnn2-c2ccc(C)c(C)c2)c1=O	.	.	.	.	.	.
O=C(Nc1ccc(F)cc1F)c1ccc(S(=O)(=O)N2CCCCC2)cc1	/	.	.	.	.	/
CCCn1c(=O)c2ccccc2n2c(SCC(N)=O)nnc12	.	.	.	.	.	.
Cc1oc(-c2cc(Cl)cc(Cl)c2)cc1C(=O)NCCc1ccccc1	.	.	.	.	15µM	?
CC1CCCCC1NC(=O)/C(C#N)=C/c1ccc2c(c1)OCCO2 (configuration not stated)	18µM	?	.	.	.	?
O=C(Nc1nc(-c2ccc(S(=O)(=O)N3CCOCC3)cc2)cs1)c1ccccc1	.	.	.	?	.	?
O=C(Nc1ccon1)c1cc(-c2ccccc2)nc2ccccc12	.	.	.	.	.	?
O=C(/C=C/c1ccc(F)cc1)Nc1ccc(S(=O)(=O)N2CCOCC2)cc1	.	.	.	.	.	.
O=C(CC1C(=O)NCCN1Cc1cccc(F)c1)NC1CCC1 (configuration not stated)	.	?	.	.	.	.
O=C(c1ccc2c(c1)OCO2)C1CCCN(C2CCN(CCc3ccccc3)CC2)C1 (configuration not stated)	.	?	23µM	10µM	?	.
O=C(NCC1CCCO1)c1ccc2c(=O)n(Cc3ccc(Cl)cc3)c(=S)[nH]c2c1 (configuration not stated)	.	.	.	.	.	.
COc1ccc(C(=O)NC2CC2)cc1OC1CCN(Cc2ccccc2F)CC1	/	.	.	.	.	/
Cc1ccc2cc(C#N)c(N3CCCC3)nc2c1C	.	11µM	.	.	?	.
Cc1[nH]c2ccc(F)cc2c(=O)c1SC(F)(F)C(F)C(F)(F)F (configuration not stated)	.	.	?	.	.	.
COc1ccc(-c2nc(NC(=O)c3n[nH]c(=O)c4ccccc34)sc2C)cc1	?	?	.	.	?	8.2µM
SMILES	KB-3-1 tox	SW480 rereplic	HT1080 IDH1KD tx	HT1080-NT tox	MCF10A rerep	KB-V1 MDR tox
COc1ccc(NC2=NCCC2)cc1	.	.	.	.	?	.
COc1cc(Cl)c(CNC[C@H]2O[C@@H](n3ccc(=O)[nH]c3=O)[C@H](O)[C@@H]2O)c(Cl)c1O	.	.	.	.	.	.
CCOC(=O)c1c(S(=O)(=O)NCc2ccco2)c(C)n(C)c1C	.	.	.	.	.	.
c1ccc(C2C3=C(Nc4ncnn42)c2ccccc2CCC3)cc1 (configuration not stated)	.	.	.	.	?	18µM
Cc1cc(C)nc(N2CCC(C(=O)NC3CCCc4ccccc43)CC2)n1 (configuration not stated)	.	.	.	.	.	.
Cc1ccccc1CN1CCC(CNC(=O)Nc2ccc(F)cc2F)CC1	.	.	.	.	.	?
O=C(COc1ccccc1[N+](=O)[O-])Nc1ccc(N2CCN(C(=O)c3cccs3)CC2)cc1	.	.	?	.	.	9.2µM
Cc1ccc(S(=O)(=O)N2CCCN(C)CC2)cc1	.	.	.	.	?	.
COc1ccc(C(C#N)=Cc2ccccc2OC)cc1	16µM	/	?	?	/	8.2µM
CCCCCCOC(=O)C(C#N)c1nc2ccccc2nc1N1CCN(CC)CC1 (configuration not stated)	?	.	23.1µM	16.4µM	?	?
CC(C)(C)c1cc(NC(=O)CCSc2nnc3ccccn23)cc(C(C)(C)C)c1	.	?	?	.	.	3.7µM
O=C(Nc1ccc2nc(-c3ccc(Br)o3)[nH]c2c1)c1cccs1	?	.	?	.	.	8.2µM
CCOC(=O)c1c(NC(=O)CN2CCC(C)CC2)sc(C)c1C	.	.	.	.	?	?
CCN1C(=O)c2cccc3c(NC(=O)c4ccc5c(c4)OCCO5)ccc1c23	?	?	.	.	26µM	.
O=C(Nc1ncc(Cc2ccc(SC(F)F)cc2)s1)c1ccccc1	1.5µM	6.5µM	6.5µM	4.6µM	?	2.1µM
Cc1cc(C)nc(N2CCCC(C(=O)Nc3nnc(C)s3)C2)n1 (configuration not stated)	.	.	.	.	.	18µM
O=C(N/N=C/c1ccccn1)c1[nH]c2ccc([N+](=O)[O-])cc2c1-c1ccccc1	9.2µM	?	?	?	?	?
O=C(CSCc1cnn(-c2ccccc2)c1-n1cccc1)NCC1CCCO1 (configuration not stated)	.	.	.	.	.	.
COc1ccc([C@H]2CC(=O)C=C(c3cc(C)ccc3OC)C2)cc1	21µM	16µM	?	?	?	5.8µM
COC(=O)c1ccc(NC(=O)CSC2=NCCN2)cc1	?	?	.	?	15µM	?
COc1ccccc1CN(Cc1cc2cc(C)ccc2[nH]c1=O)Cc1nnnn1Cc1ccco1	?	.	.[9.24 µM]	?	.	18µM
N=C(N)SCc1ccc(Cl)cc1Cl	.	?	.	.	?	.
COc1ccc(NS(=O)(=O)c2ccc3c(c2)N(C(C)=O)CCO3)cc1	.	.	.	.	?	.
CC(=O)Oc1ccc(C(=O)COC(=O)CNC(=O)COc2ccccc2C)cc1	.	/	/	/	/	.

Assay outcomes: PubChem, National Center for Advancing Translational Sciences (NCATS)
